From PubChem BioAssay (NCI)
Compounds without any hit were thinned out: in the full panel of roughly 79,000, 15% have a hit. A number with no mark means an inactive call. Active and inactive are the calls of the source. Cut-off read from the data, not from the text of the source: active = growth inhibition above about 70%; inactive = the rest.

Assay: NCI Yeast Anticancer Drug Screen. Data for the rad50 strain (AID 155);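 note: 0% = growth of vehicle-only cultures of the same strain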
Details: S. cerevisiae rad50 strain growth inhibition, stronger effect = higher value
Method: Growth inhibition of yeast strains with defined genetic alterations is measured as a screen for potential anti-cancer activity. Selected strains with alterations in DNA damage repair or cell cycle control were exposed to compounds and growth inhibition was measured relative to vehicle treated controls. The strain used in this assay is rad50

[1] = at 5.0 µM (retest, dose inferred, filed as 0.5)
[2] = at 50.0 µM (retest, dose inferred, filed as 5.0)

Compound | growth inhibition [1] [%] | growth inhibition [2] | growth inhibition (at 50.0 µM)
C/C(=N\NC(=S)Nc1ccc([N+](=O)[O-])cc1)c1nc2ncccc2[nH]1 | -8 | 71% (active) | 72.3% (active)
COC(=O)c1ccc(SCC(=O)c2ccc([N+](=O)[O-])o2)cc1 | 4 | 90% (active) | 97% (active)
COC(=O)c1ccc(C)cc1CC1Cc2cc(C)ccc2C1=O (configuration not stated) | 5 | 54% | 36.1%
CCCCCCCCCCS(=O)(=O)Nc1ccc(C(=O)NN)cc1 | 60 | 83% (active) | 92.6% (active)
CCOc1ccccc1C(=O)Oc1cccc(C)c1 | -7 | -1% | 1.95%
S=c1[nH]c2ccc(Br)cc2c(=S)n1-c1ccccc1 | -1 | 19% | 90.5% (active)
COC1OC(COC(=O)c2ccccc2)CC1F (configuration not stated) | 16 | -26% | 93.5% (active)
COc1ccc(C2c3cc4c(cc3OC(N3CCOCC3)C2C)OCO4)c(OC)c1 (configuration not stated) | -3 | 88% (active) | 95.9% (active)
CC(=O)OC1=Cc2ccccc2C(c2ccccc2)c2ccccc21 (configuration not stated) | -10 | 29% | 14.3%
Cc1ccc(C2COc3cc(O)c(O)cc3C2)cc1 (configuration not stated) | 29 | 99% (active) | 99.5% (active)
COc1cc(C2=NCCO2)cc(OC)c1OC | -158 | -155% | 9.4%
CCOC(=O)c1ccc(NC(=O)O/N=C(/Cl)CC)cc1 | 4 | 83% (active) | 67%
C#C[C@]1(OC(C)=O)CC[C@H]2[C@@H]3CCC4=CC(=O)CC[C@@H]4[C@H]3CC[C@@]21C | 4 | 16% | 97.6% (active)
NC1=NC2=C(CCCC2)C(c2cccs2)S1 (configuration not stated) | 57 | 82% (active) | 65.8%
